Rango dissoc inh = inhibition of RanGTP-driven Rango-importin beta dissociation; O95149+P62826; Biochemical FRET Rango-importin beta, RanGTP-induced dissociation; Potency, µM (titrated, usually from 46.1 µM), for the others: at the highest dose activity change, negative = inhibition; actives 0.071% (n = 340,000); AID 540253; also: potency is read from the fitted curve at half-maximal effect; % of control where 0% means no effect; nearly all actives have a fitted effect of over 45% in size
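Rango/importin beta premix (0.1/0.25 uM final), PBS + 1 mM DTT + 0.02% Tween-20 + 0.1% BSA; cpd 5 min RT; FRET pre-read; + RanGTP-RCC1 (0.6 uM Ran, 2 mM GTP, 0.2 uM RCC1); 45 min RT; FRET post-read, ex 430, em 486/530 nm.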
CCT chaperon mod = changes cytosolic chaperonin activity; activity change, % (test concentration not listed), hits read low; actives 0.3% (n = 360,000); purified chaperonin ATPase assay, HTRF ADP detection, 30 min; in the data active = activity change below about -30%; also: % is scaled to controls: 0 for no effect and ±100 for the full control effect
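ATPase activity: ADP formed was measured by HTRF Transcreener (665/615 nm ratio) after 30 min at 37 deg C with 10 uM ATP. Compounds screened at one 76 uM concentration against 40 or 20 nM TRiC in Tris pH 7.4/KCl/MgCl2/DTT buffer.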
Rango complex inh = prevents formation of the Rango-importin beta complex; AID 540263; Q14974; actives 0.031% (n = 340,000); Potency, µM (highest dose often 92.2 µM), for the others: at the top dose inhibition of complex formation; Rango CFP/YFP FRET sensor + importin beta, 45 min;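 also: potency is read from the fitted curve at half-maximal effect; 0% = DMSO wells and 100% = buffer wells lacking importin beta; nearly all actives have a fitted effect of over 15% in size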
Target sequence (Q14974 whole entry, looked up): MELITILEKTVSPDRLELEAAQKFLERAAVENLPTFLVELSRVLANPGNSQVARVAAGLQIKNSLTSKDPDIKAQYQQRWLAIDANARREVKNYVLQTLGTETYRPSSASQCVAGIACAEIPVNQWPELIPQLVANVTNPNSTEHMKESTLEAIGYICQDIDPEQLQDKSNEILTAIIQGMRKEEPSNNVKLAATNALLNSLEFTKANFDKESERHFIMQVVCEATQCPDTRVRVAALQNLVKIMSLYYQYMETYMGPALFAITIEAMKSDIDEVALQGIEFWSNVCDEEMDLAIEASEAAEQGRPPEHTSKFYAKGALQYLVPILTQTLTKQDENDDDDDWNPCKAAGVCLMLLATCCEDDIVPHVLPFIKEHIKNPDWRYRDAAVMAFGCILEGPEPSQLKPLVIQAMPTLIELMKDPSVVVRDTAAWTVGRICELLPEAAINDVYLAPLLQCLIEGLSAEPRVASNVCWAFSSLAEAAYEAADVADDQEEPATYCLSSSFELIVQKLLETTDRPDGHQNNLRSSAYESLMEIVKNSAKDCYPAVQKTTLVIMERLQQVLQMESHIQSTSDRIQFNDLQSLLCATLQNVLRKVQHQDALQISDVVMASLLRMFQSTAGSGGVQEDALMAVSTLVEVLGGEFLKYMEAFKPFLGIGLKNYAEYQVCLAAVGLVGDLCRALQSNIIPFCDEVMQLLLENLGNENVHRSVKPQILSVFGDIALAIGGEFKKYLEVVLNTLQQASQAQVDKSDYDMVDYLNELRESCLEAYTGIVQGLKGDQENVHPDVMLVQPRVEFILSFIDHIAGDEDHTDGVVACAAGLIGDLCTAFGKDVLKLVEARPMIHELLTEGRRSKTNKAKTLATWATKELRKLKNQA
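Inhibition scored from the CFP 486 nm/YFP 530 nm FRET ratio 45 min after adding 0.125 microM importin beta to 50 nM Rango biosensor preincubated 5 min with compound (room temperature, PBS with DTT, Tween-20, BSA). No-importin wells as positive control.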
KCNH2 WT inh = blocks the wildtype human KCNH2 potassium channel; Q12809; U2OS, BacMam KCNH2, thallium flux FluxOr; stronger effect = lower value; activity change, % at 1.84 µM; actives 0.37% (n = 340,000); AID 720551;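 active = maximum activity change below -70%; inconclusive = maximum activity change between -70% and -50%; inactive = maximum activity change above -50%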; also: % is scaled to controls: 0 for no effect and ±100 for the full control effect
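U2OS cells transduced with wild-type KCNH2 virus are loaded with FluxOr dye for 45 min, and thallium flux is measured in kinetic reads before and after stimulation buffer. Rate constants are normalized to DMSO controls.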
KCNH2 3.1 inh = blocks the human KCNH2 3.1 channel isoform | U2OS KCNH2 3.1, thallium flux FluxOr; stronger effect = lower value | activity change, % (tested at about 1.8 µM) | actives 0.95% (n = 340,000);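 active = maximum activity change below -70%; inconclusive = maximum activity change from -70% to -50%; inactive = maximum activity change above -50%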;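 also: thallium influx rate constant from kinetic fluorescence after stimulation buffer; % is scaled to controls: 0 for no effect and ±100 for the full control effect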
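Steps: virus added to U2OS suspension (4 h, RT, dark); medium with 10% FBS added, cells plated, 37 C overnight; FluxOr/Red40 loading buffer 45 min RT; stimulation buffer, 2 min kinetic read; rate constant normalized.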
MmCpn inh = M. maripaludis TRiC chaperonin inhibition; purified Mm-Cpn ATPase, ADP Transcreener TR-FRET; Potency, µM (highest dose often 76.9 µM), for the others: at the highest dose activity, negative = inhibition, usual class: inhibitors; actives 0.031% (n = 330,000); AID 504842; active = well fitted inhibition curve with a large enough effect; inconclusive = small, poorly fitted or top-dose-only effect; also: potency is read from the fitted curve at half-maximal effect; % is scaled to controls: 0 for no effect and ±100 for the full control effect; nearly all actives have a fitted effect of over 80% in size
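Compound-treated chaperonin, 25 nM final, turns over 10 uM ATP at 37°C for 30 min following a 10 min preincubation; ADP generated competes with ADP-d2 for Eu-cryptate antibody, lowering FRET.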
Active calls of the source: *; ? = inconclusive; . = not tested or not shown. Compounds with a hit are over-represented: about 1.4% of the library has one in this group of screens. Unless noted, calls follow the shape of the full dose curve.

SMILES | Rango dissoc inh | CCT chaperon mod | Rango complex inh | KCNH2 WT inh | KCNH2 3.1 inh | MmCpn inh
Cc1cc(NC(=O)C23CCC(C)(C(=O)O2)C3(C)C)no1 (centres undefined) | 2% | 1 | -1% | -22 | -191* | 1%
COc1cccc(CC(O)CC2c3c(cc4c(c3OC)OCO4)CCN2C)c1 (centres undefined) | -24% | -2 | 3% | 34 | -71* | .
CCc1nc2ccc(C(=O)N3CCN(C(C)=O)CC3)cn2c1N(C=O)Cc1ccc(OC)cc1 | . | -1 | . | . | . | .
Cc1cc(N2CCN(c3nc(-c4ccccc4)cs3)CC2)c2ccccc2n1 | 0% | -1 | -5% | -35 | -79* | 0%
Cc1ccccc1N1CCN(Cc2c[nH]c3ccccc23)CC1 | 4% | 3 | -4% | 21 | -85* | 2%
CCC(C)c1ccc(NC(=O)Nc2cnccn2)cc1 (centres undefined) | -7% | 3 | -1% | -281* | -12 | 1%
N#Cc1cnn(-c2cccc(Cl)c2)c1N | -6% | 1 | ? | -4 | -86* | -1%
O=S(=O)(NC1C2CC3CC(C2)CC1C3)c1ccccc1 (centres undefined) | 1% | -1 | 1% | 7 | -7 | 1%
Cc1ccc(S(=O)(=O)N2C(=O)/C(=C3\SC(=S)NC3=O)c3ccccc32)cc1 | . | . | . | . | . | 1%
O=C(c1cc(F)ccc1F)C1CCCN(Cc2cccn2-c2ccccn2)C1 (centres undefined) | -16% | -2 | -3% | -36 | 17 | 3%
Cn1c2c(c3ccccc31)CCN(CCCCN1CCN(c3ccccc3)CC1)C2=O | 3% | -1 | 0% | -78* | -109* | .
CCCC1NC(=O)c2cccnc2-n2c1nc1cc(C)cc(C)c1c2=O (centres undefined) | . | -2 | . | 0 | 2 | .
CCOC(=O)c1c(-c2ccccc2)nc2ccccn12 | -2% | 3 | -1% | 3 | -3 | 0%
Cc1cc(SCC(=O)c2ccc(O)c(O)c2)nc2ccccc12 | -15% | -1 | -3% | 0 | -2 | -1%
COCCCn1c(=O)c2ccccc2n(Cc2cccc(C)c2)c1=O | -7% | -2 | 3% | -1 | -12 | 1%
Nc1nc(CN2CCN(c3ccccn3)CC2)nc(Nc2ccc(Cl)cc2)n1 | -10% | -1 | -8% | -104* | -21 | 0%
CCCCn1c(=N)n(CCOc2ccc(C)cc2)c2ccccc21 | 2% | 0 | 2% | -128* | -111* | 1%
S=C(NCc1ccccc1)NNc1nc2ccccc2[nH]1 | -9% | 0 | -1% | 1 | -74* | -2%
O=C(Nc1ccn(Cc2ccccc2)n1)c1ccc2c(c1)OCO2 | 10% | -5 | 0% | -6 | -81* | -30%
CCC(=O)c1ccc(OCC(O)CN(CCc2ccccc2)Cc2ccccc2)cc1 (centres undefined) | -8% | 2 | 3% | -6 | -70* | 4%
COc1ccc(NC(=O)c2sc3ncn(CC(=O)N4CCCCC4)c(=O)c3c2C)cc1OC | 0% | -2 | 0% | -7 | -17 | -4%
O=C(CNC(=S)N(CCCN1CCOCC1)Cc1cccs1)NCc1ccc(Cl)cc1 | 1% | 0 | 0% | -84* | -83* | 2%
CCN(CC(=O)NCc1ccc(F)cc1)C(=O)Cc1ccc(OC)cc1 | 5% | 1 | 1% | 14 | -8 | 0%

Source: PubChem BioAssay
